Bioassay records from PubChem.
Hits are enriched below; roughly 19% of the tested compounds scored in any of these assays.
TGFb inhibitor = TGF-b pathway inhibition. HepG2 CAGA-GFP TGF-b/SMAD3 reporter, GFP fluorescence, 18 h; TGF-beta stimulated, 500 pg/mL final. Potency, µM (top dose mostly 46.1 µM), most hits filed as inhibitors. hit rate 1.2% among 410,000; further: nearly all actives have a fitted effect of over 65% in size
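GFP signal (ex488/em500-530) from TGF-beta-stimulated HEPG2 CAGA-GFP cells, 500 pg/mL final, 18 h at 37 degrees C in DMEM plus 1% FBS, normalized to unstimulated and DMSO-stimulated controls.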
DT40 TDP1 no CPT = qHTS for Inhibitors of human tyrosyl-DNA phosphodiesterase 1 (TDP1): qHTS in cells in absence of CPT; DT40 Tdp1-/- hTDP1 cells, no CPT, ATP luminescence, 48 h; Potency, µM (titrated, usually from 46.2 µM), actives largely listed as inhibitors; hit rate 15% among 420,000; AID 686978, 2013; further: nearly all actives have a fitted effect of over 55% in size
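A cellular qHTS used chicken DT40 cells lacking endogenous Tdp1 but carrying stably transfected human TDP1. Compounds were applied without camptothecin, and cell growth kinetics were judged by ATP-dependent luminescence after ≥48 hr.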
HepG2 viability = HepG2 cytotoxicity, counter-screen for TGF-b inhibitors | AID 588856 | Potency, µM (top dose mostly 46.1 µM), most hits filed as cytotoxic | hit rate 0.76% among 410,000 | HepG2 CAGA-GFP viability, ATP luminescence, 18 h
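CellTiter-Glo luminescence gave cytotoxicity after 18 hours at 37 degrees C. The cells were HepG2 CAGA-GFP in 1% FBS DMEM, stimulated with 500 pg/mL TGF-beta after compound addition. %Activity was normalised to no-cell wells (complete cell-killing) and DMSO (no toxicity), and curves were fitted and classified.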
TDP1 cell CPT = growth inhibition of DT40 Tdp1-/-;hTDP1 cells with camptothecin (screen for TDP1 inhibitors) | chicken DT40 Tdp1-/-;hTDP1 cells + 20 nM CPT, ATP luminescence, 48 h | Potency, µM (series often up to 46.2 µM), usual class: inhibitors | hit rate 12% among 420,000; further: nearly all actives have a fitted effect of over 55% in size
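Chicken DT40 Tdp1-/- cells stably complemented with human TDP1 were seeded at 400 cells/well in medium containing 20 nM camptothecin, exposed to pin-transferred compounds, and grown at 37 °C for at least 48 hr. Viability was read as ATP luminescence.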
TDP1 block = blocks human tyrosyl-DNA phosphodiesterase 1. Q9NUW8. recombinant TDP1, AlphaScreen DNA substrate cleavage. Potency, µM (highest dose often 130 µM), usual class: inhibitors. hit rate 0.28% among 350,000. AID 485290; further: nearly all actives have a fitted effect of over 40% in size
Target sequence (Q9NUW8 whole entry, looked up): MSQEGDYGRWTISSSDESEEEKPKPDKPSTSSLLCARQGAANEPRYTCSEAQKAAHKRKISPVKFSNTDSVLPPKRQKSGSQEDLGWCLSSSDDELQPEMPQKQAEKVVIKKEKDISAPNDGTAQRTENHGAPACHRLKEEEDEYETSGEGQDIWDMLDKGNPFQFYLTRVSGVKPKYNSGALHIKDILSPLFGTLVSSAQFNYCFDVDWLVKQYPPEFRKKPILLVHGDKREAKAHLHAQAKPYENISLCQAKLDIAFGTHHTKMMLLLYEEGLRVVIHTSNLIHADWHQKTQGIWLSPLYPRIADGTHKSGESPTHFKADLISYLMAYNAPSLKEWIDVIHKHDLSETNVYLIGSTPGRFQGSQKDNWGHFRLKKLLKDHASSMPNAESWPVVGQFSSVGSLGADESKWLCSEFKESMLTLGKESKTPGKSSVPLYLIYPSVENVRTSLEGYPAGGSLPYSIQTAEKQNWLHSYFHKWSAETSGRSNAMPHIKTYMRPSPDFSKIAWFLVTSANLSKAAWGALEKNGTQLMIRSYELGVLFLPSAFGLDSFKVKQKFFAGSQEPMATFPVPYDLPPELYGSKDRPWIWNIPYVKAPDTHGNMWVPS
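AlphaScreen read-out: signal falls as enzyme removes the 3' tyrosine-FITC from a 5'-biotinylated DNA oligo (15 nM, 5 min, RT). Enzyme was E. coli-made recombinant Tdp1 at 1 nM, exposed to compound for 15 min beforehand; beads 10 ug/ml, 10 min.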
IL-1B inflam inh = inflammasome signaling inhibition, IL-1 beta readout. THP-1 LPS/ATP IL-1B secretion, AlphaLISA, 16 h; stronger effect = lower value. activity change, % at 57.5 µM. hit rate 4.7% among 360,000. AID 743279; in the data active means activity change below about -50%; inconclusive means mostly about -30% to -49%
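Secreted IL-1B measured by AlphaLISA bead assay after 16 h compound exposure of THP-1 cells; compounds (final up to 57.5 uM) added 1 h before LPS (250 ng/mL) and ATP (1.25 mM) stimulation; lower signal means less secretion.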
Hits are given with their value; – = inactive; ? = inconclusive; · = not tested or not shown; ! = not confirmed by another sample; [ ] = dose if it differs, or a comment. Unless noted, the call rests on the fitted dose curve; in most records, active means well fitted curve in the direction sought with a large enough effect; inconclusive means small, poorly fitted or top-dose-only effect, or another doubt; inactive means no such curve, though single readings can be large; an effect the other way counts as inactive or inconclusive.

SMILES	TGFb inhibitor	DT40 TDP1 no CPT	HepG2 viability	TDP1 cell CPT	TDP1 block	IL-1B inflam inh
C(=C\c1ccc2ccccc2n1)/c1ccccc1	?	?	10µM!	?	–	–
Cc1cc(C)c(NC(=O)C(=O)NCC(c2cccnc2)N2CCN(c3ccccc3F)CC2)c(C)c1 (configuration not stated)	–	14.6µM	–	14.6µM	–	·
CC1CN(C(=O)Nc2ccc(C(=O)NCCc3ccccc3)cc2)c2ccccc2S1 (configuration not stated)	–	?	–	?	–	·
Cc1ccccc1NC(=O)Cn1c(=O)n(Cc2ccc3c(c2)OCO3)c(=O)c2ccccc21	–	16µM	–	–	–	·
C=CCn1c(SCC(=O)Nc2c(C)n(C)n(-c3ccccc3)c2=O)nc2sc(C)c(C)c2c1=O	–	?	–	–	–	–
CCOc1ccc2nc(Cl)c(C3CC(c4ccc(C)cc4)=NN3C(=O)CCCC(=O)O)cc2c1 (configuration not stated)	–	–	–	–	–	·
CC(=O)O[C@@H]1CC2C(C)(C)C(=O)C=C[C@]2(C)C2CC[C@]3(C)C(=CC[C@H]3C3CO[C@@H](C(C)(C)O)[C@H](O)C3)[C@@]21C (some centres not stated)	·	–[9.04 µM]	·	?	–	·
Cc1sc2ncn(CC(=O)NCCCN3CCC(C)CC3)c(=O)c2c1S(=O)(=O)N1CCC(C)CC1	–	–	–	–	–	–
Cc1ccc(S(=O)(=O)CCSc2nc(C)cc(C(F)(F)F)c2C#N)cc1	–	?	–	?	–	-100.9
Cc1nn(C2CCS(=O)(=O)C2)c(C)c1CN(C)C(=O)c1ccc(Cl)cc1 (configuration not stated)	–	–	–	–	–	–
COc1cccc(/C=N/NC(=O)C(=O)Nc2ccccc2OC(F)(F)C(F)F)c1O	–	3.26µM	–	3.26µM	–	–
COC(=O)c1ccc(NC(=O)c2c(NCc3cccc(F)c3)sc3c2CCCC3)cc1	?	16µM	–	21µM	–	·
CCOc1nc(C#N)nc(N(c2ccccc2)c2ccccc2)n1	–	–	–	–	–	·
Cc1cc2ccccc2n1CCNC(=O)c1cc(C(F)(F)F)cc(C(F)(F)F)c1	–	?	–	?	–	·
COc1ccc(OC)c(N/C(=N/c2nc(C)cc(C)n2)NC(C)=O)c1	–	7.3µM	–	?	·	–
O=C(CNCC1CCCCC1)Nc1ccc(OC(F)(F)F)cc1	16µM	–	–	–	–	-101
C(=N\Nc1ccc2nncn2n1)/c1ccccn1	–	23µM	–	12µM	–	·
CCOC(=O)C1=C(C)NC(SC)=C(C#N)C1CC(C)C (configuration not stated)	?	3.7µM	–	3.7µM	–	?
Cn1c(=O)c2c(-c3ccccc3)n(-c3cccc(Br)c3)cc2n(C)c1=O	?	8.2µM	–	9.2µM	·	–
CCCn1c2ccccc2c2cnn(CC(=O)NC3CCCCC3)c(=O)c21	–	–	–	?	–	–
O=C1C=C(Nc2cccc(Cl)c2)CC(c2ccco2)C1 (configuration not stated)	–	?	–	?	–	–
CCOc1ccc(C2CC(=O)c3c([nH]c(C(=O)OC)c3C)C2)cc1OC (configuration not stated)	–	–	–	–	–	–
COC(=O)c1cc(CNC(=O)c2ccccc2)cc(NC(=O)c2ccccc2OC)c1	·	?	·	–[9.04 µM]	·	·
CC(C(=O)Nc1ccc(OCc2ccccc2)cc1)N1CCCC1 (configuration not stated)	–	?	–	–	–	–
CCC1=NN(C(=O)c2ccc(Br)cc2)C(O)(c2ccc(C)cc2)C1 (configuration not stated)	?	5.2µM	–	5.2µM	–	–
SMILES	TGFb inhibitor	DT40 TDP1 no CPT	HepG2 viability	TDP1 cell CPT	TDP1 block	IL-1B inflam inh
O=C(NCCc1ccccc1)N1c2ccccc2Sc2ccccc21	?	16µM	–	?	–	–
CC(=O)Nc1ccc(S[C@@H](CCN2CC[C@H](O)CCC2=O)c2ccccc2)cc1	–	–	–	–	–	–
CCn1c(=O)c2cc(C(=O)N(C)c3ccccc3F)sc2c2ccccc21	–	15µM	–	?	–	-72
Cc1ccc(-c2cc(-c3n[nH]c(=S)o3)c3ccccc3n2)cc1	–	21µM	–	16µM	–	–
Cc1ccccc1NC(=O)CSc1nc2ccc(NC(=O)c3ccccc3)cc2s1	?	16.4µM	–	?	–	·
COc1ccc(-c2ccc(CN3C(C(C)C)C(=O)N(Cc4cn(Cc5ccco5)nn4)CCS3(=O)=O)cc2)cc1 (configuration not stated)	?	20.6µM	–	?	·	–
NS(=O)(=O)c1cccc(NC(=O)COC(=O)CN2C(=O)c3ccccc3C2=O)c1	–	–	–	–	–	–
Cc1ccccc1SCC(=O)Nc1cc(C(F)(F)F)ccc1N1CCOCC1	?	?	–	?	·	-69.7
CCCn1c(SCc2nc(-c3cccs3)no2)nnc1-c1ccncc1	–	?	–	–	–	–
O=C(CSc1nnc(-c2cccc(Br)c2)o1)NCC1CCCO1 (configuration not stated)	–	–	–	–	·	–
Cn1c(-c2ccccc2)cnc1NCc1ccc(-c2ccccc2)cc1	?	?	–	26µM	·	–
N#Cc1ccc(-c2cccs2)nc1SCC(=O)Nc1cccc(C(F)(F)F)c1	?	20.6µM	11.2µM	?	–	·
CCOc1ccc(S(=O)(=O)NCCc2sc3nc(-c4ccc(F)cc4)nn3c2C)cc1	?	15µM	–	?	–	·
Cc1cc(C(=O)N2CCN(c3ccc(F)cc3)CC2)on1	–	–	–	–	·	–
C/C(=N\OCC(=O)Nc1ccc(OC(F)(F)F)cc1)c1ccc2c(c1)OCCO2	–	?	–	–	–	-69
Cc1ccc(S(=O)(=O)c2nnn3c2nc(NCc2ccc4c(c2)OCO4)c2sccc23)cc1C	–	23µM	–	?	–	·
COc1ccc(S(=O)(=O)N2CCC(O)(c3cccnc3)CC2)cc1OC	–	–	–	–	–	–
CC(C)(C)C(=O)NCCc1csc2nc(-c3ccc(F)cc3)nn12	–	15µM	–	?	–	·
COC(=O)CN1C(=O)C(C)(C)c2cc(S(=O)(=O)Nc3ccc(C(C)C)cc3)ccc21	–	–	–	–	–	·
COc1ccc(-c2ccc(CN3C(C)C(=O)N(Cc4cn(Cc5ccco5)nn4)CCS3(=O)=O)cc2)cc1 (configuration not stated)	–	23.1µM	–	20.6µM	·	–
